Source: PubChem BioAssay (NCI)
This is part of a sample that, as a whole, favours compounds with a hit. Of some 83,000 tested, about 20% had one in any assay.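 Assay: single dose, 48 h. Readout: percent growth (0 = no net growth; negative = cell death). Active: <10.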 Calls of active or inactive are those of the source.

Test system: MDA-MB-468 breast
Test: NCI-60 one-dose screen, 48 h (100 = growth as untreated, 0 = no growth, -100 = all killed)
Details: 10 µM unless noted

Compound	growth
CNC(=O)c1cc(Oc2ccc3nc(NC(=O)c4ccc(CN5CCN(C)CC5)c(C(F)(F)F)c4)sc3c2)ccn1	52.1% (inactive)
O=C1c2ccc3c4c5ccc(c24)C(=O)N1CCCOCCCCOCCCNCc1ccc(cc1)CNCCCOCCCCOCCCN(C3=O)C5=O	-81.4% (active)
O=C1/C=C/[C@@H](O)[C@@H]2C[C@@H](O)C[C@H]2/C=C/CCC[C@H](C(F)(F)F)O1	-69.1% (active)
O=C(NC(=S)N1CC=CCC1)c1ccccc1	121% (inactive)
Cc1cccc([N+](=O)[O-])c1I	104% (inactive)
COc1ccc(CCn2cncc2-c2c[nH]c3ccccc23)cc1	94.5% (inactive)
Cc1ccc(Cc2cnc(NC(=O)c3cc(Br)cs3)s2)cc1	30% (inactive)
O=C(c1ccccc1)C1OC1c1ccc([N+](=O)[O-])cc1 (stereo not given)	29.2% (inactive)
O=C1NC(=O)C(CC(=O)n2c(-c3ccccc3)nc3ccccc32)C(=O)N1	98.3% (inactive)
COc1ccc(/C=C/C(=O)c2ccc(NC(=O)CSc3nnc(-c4ccc5nc(-c6ccc(Cl)cc6)[nH]c5c4)o3)cc2)cc1	110% (inactive)
N#Cc1c(-c2ccc(Cl)cc2)nc(NN2C(=O)c3ccccc3C2=O)nc1N1CCOCC1	99.4% (inactive)
CN(C)CCN1C(=O)c2ccc3c4c(ccc(c24)C1=O)C(=O)N(CCN=C=S)C3=O	-88.8% (active)
O=C(O)CCNC1CCCCC1	93.1% (inactive)
Cc1cc(N2CCN(C)CC2)nc(NCc2cc(Nc3ccnc4cc(Cl)ccc34)ccc2F)n1	-60.4% (active)
Nc1cc(C(=O)NC[C@H]2CN(c3ccc(N4CCC(C(=O)O)CC4)cc3)C(=O)O2)ccc1Cl	99.4% (inactive)
Oc1[nH]c2ccc(Cl)cc2c1/C=c1/ccc2c(c1)N=C(c1ccc(F)cc1)N=2	9.65% (active)
O=C1/C(=C/c2ccc(O)cc2)COc2ccc(O)cc21	100% (inactive)
C=CCC(=O)N[C@H](/C=C/C(=O)O)Cc1ccc(-c2cc(Cl)cc(Cl)c2)cc1	101% (inactive)
Oc1ccccc1/C=N/Nc1nc2ccccc2s1	21.5% (inactive)
Cc1ccc(NC(=O)c2[nH]c(SCCN(C)C)nc2-c2ccc(F)cc2)cc1C#Cc1cnc2cccnn12	83.1% (inactive)

Compound	growth
Cn1cc(-c2nnc(N)nc2-c2cn(C)c3ccc(F)cc23)c2cc(F)ccc21	99.8% (inactive)
O=C1c2ccccc2C(=O)c2c1cccc2-n1nnc2ccccc21	109% (inactive)
FC(F)c1nc2ccccc2n1-c1nc(N2CCOCC2)nc(N2CCOCC2)n1	-43.2% (active)
CCCCCCCC/C=C\CCCCCCCCOc1ccccc1CC(=O)NCC[N+]1(C)CCCCC1	-9.98% (active)
COc1ccc(C(=O)/C=C/c2ccc(C)cc2)cc1S(N)(=O)=O	60.4% (inactive)
O=C(CSc1nc(-c2ccc(Cl)cc2)cn1-c1ccc(Cl)cc1)c1ccc(Br)cc1	81.3% (inactive)
CCNC(=O)c1ccc2c(c1)nc(-c1ccc(Cl)cc1)n2-c1cc(C(C)(C)C)[nH]n1	32.8% (inactive)
CCCc1cc(=O)oc2c(C(=O)CC(C)C)c(O)c(CC=C(C)C)c(O)c12	1.81% (active)
CCN(CC)CCCOC(=O)Nc1ccccc1Cl	107% (inactive)
CCC(=O)NC1=C(Cl)C(=O)C(NC(=O)CC)=C(Cl)C1=O	-69.8% (active)
CN(c1ccccc1)c1ncnc2c1ncn2C	113% (inactive)
O=C(/C=C/c1cccs1)c1ccc(Cl)nc1	103% (inactive)
CCn1c2ccccc2c2cc(NC(=O)Nc3ccc([N+](=O)[O-])cc3C)ccc21	7.62% (active)
Cc1sc2nc(NCCc3c[nH]c4ccc(Cl)cc34)[nH]c(=O)c2c1C	4.19% (active)
Oc1cc(Nc2ccnc3cc(Cl)ccc23)c2ncccc2c1	47.4% (inactive)
CC1=C(C)C(=O)C(Nc2cccc(C)c2)=C(Br)C1=O	-43.1% (active)
C=C(C)[C@@H]1CC[C@]2(C(N)=O)CC[C@]3(C)[C@H](CC[C@@H]4[C@@]5(C)C/C(=C/c6ccco6)C(=O)C(C)(C)[C@@H]5CC[C@]43C)[C@@H]12	87.6% (inactive)
O=C(CSc1nnc(-c2ccc(Cl)cc2)n1-c1ccccc1)Nc1ccc(F)cc1	91.8% (inactive)
CCCCCCCCCCCCCCCCCCNC(=S)N/N=C/c1ccc(OC)c(OC)c1	93.5% (inactive)
COc1cc2nccc(Oc3ccc(NC(=O)Nc4cc(C)on4)c(Cl)c3)c2cc1OC	15% (inactive)
